Assay results: PubChem BioAssay AID504725 (Broad Institute, 2011)
Results with a measured potency or affinity are listed apart. Active and inactive are the calls of the source. No rule for the calls is given here.

Target: KSHV LANA C-terminal domain (residues 932-1162) binding to LBS DNA (UniProt O40947)
Assay: inhibitors of C-LANA binding to LBS DNA, dose response, biochemical, fluorescence polarization, cherry-picked samples (AID 504725)
Conditions: MBP-C-LANA / FAM-LBS DNA fluorescence polarization, percent change from plate compound-well median; series mostly up to 35 µM

outcome, inactive:
O=C(CCn1c(=S)oc2ccccc21)N1CCN(c2ccc(F)cc2)CC1
COc1ccc(-c2cnc3n2CCCCC3)cc1
CC(C)C(=O)N1CCN(c2ccccc2NC(=S)NC(=O)c2ccco2)CC1
Cc1cccc(Nc2nc(N)c([N+](=O)[O-])c(NCc3ccccc3)n2)c1
C=CCNC(=O)c1cn(CC)c2cc(N3CCN(C(=O)c4ccco4)CC3)c(F)cc2c1=O
Cc1noc(C)c1CSCC(=O)Nc1nc2c(F)cc(F)cc2s1
Nc1ccccc1C(=O)N1O[C@@H]2C=C[C@H]1CC2
COc1ccc(CCNC(=O)CCCNC(=O)Cn2cnc3sc(C)c(C)c3c2=O)cc1OC
O=C(NC1(O)C(=O)c2ccccc2C1=O)c1c(Cl)cccc1Cl
Fc1ccc(-c2cc(C(F)(F)F)nc(-n3cc(Cl)cn3)n2)cc1
O=C1/C(=C/c2ccco2)SC(=S)N1c1cccnc1
O=C(O)c1cccc(-n2cccc2/C=C/[N+](=O)[O-])c1
CN(c1ccccc1)S(=O)(=O)c1cccc(NS(=O)(=O)c2cccc(C(=O)O)c2)c1
COc1cc(SC)ccc1C(=O)Nc1nc(C)cs1
O=C(O)CN1C(=O)/C(=C\c2cc(Br)ccc2OCc2ccc([N+](=O)[O-])cc2)SC1=S
COc1ccc(N(CC(=O)NCc2ccc3c(c2)OCO3)C(=O)c2csnn2)cc1
Cc1cccc(N(Cc2ccccc2)C(=O)C2CCN(C(=O)c3ccccc3C)CC2)c1
Cc1cc(Cl)ccc1N1C(=O)CC(NNC(=O)c2cccnc2)C1=O (stereo not drawn)
Cc1ccc(N=Nc2c(O)[nH]c3ccc(F)cc23)cc1
COc1cccc(C2CC(=O)Nc3cc4c(cc32)CCC4)c1 (stereo not drawn)
CC(Sc1nc2ccccc2s1)C(=O)Nc1nnc(C(C)C)s1 (stereo not drawn)
O=C(NCc1cccnc1)C(=O)C1C(=O)Nc2ccccc21 (stereo not drawn)
O=C(CCNc1ccc(Cc2ccncc2)cc1)c1cccc([N+](=O)[O-])c1
NNC(=O)CC1=NNC(=O)C1
O=C(O)C(c1ccccc1)N1C(=O)/C(=C\c2ccc(-c3cccc(Cl)c3)o2)SC1=S (stereo not drawn)
CC(/C=C1\SC(=S)N(CCCC(=O)Nc2ccc(C(=O)O)cc2)C1=O)=C\c1ccccc1
Cn1c(=O)c2c(nc(N/N=C/c3ccc(OC(=O)c4ccco4)cc3)n2Cc2ccc(F)cc2)n(C)c1=O
CCCCn1c(NS(=O)(=O)c2ccc(C)cc2)c(S(=O)(=O)c2ccccc2)c2nc3ccccc3nc21
CN1CCN(C(=S)c2ccc(N(C)C)cc2)CC1
NC(=O)c1ccc(NC(=O)C2COc3ccccc3O2)cc1 (stereo not drawn)
O=c1[nH][nH]cc1C=Nc1ccc(Cl)cc1Cl
CN(C)/C=N/c1nc2nccc(-c3ccc(Cl)cc3)n2n1
O=C1CN=C(Nc2ccccc2Cl)N1Cc1ccc2c(c1)OCO2
Cc1nnc(NC(=O)CN2C(=O)NC3(CCCC3)C2=O)s1
COc1cc(C(=O)O)cc(NC(=O)c2ccco2)c1OC
CCOC(=O)C1C2C=CC3(CN(c4cccc(Cl)c4)C(=O)C13)O2 (stereo not drawn)
Cc1nn(Cc2c(F)c(F)c(F)c(F)c2F)c(C)c1NC(=O)c1ccnn1C
COC(=O)C1CCN(C(=O)COC(=O)Cc2c[nH]c3ccccc23)CC1
